# Data taken from PubChem BioAssay AID1159580 (chemical genetic matrix, 2015).
# Where “and” joins values, the source holds several entries; their conditions need not be identical. Equal entries are not always repeated. Among all 5,500 compounds or so, about 2,000 (36%) were called active. Another 18% or so got no clear call; they are omitted. Some of the results follow. A number with no mark means an inactive call. No stated cut-off is given here; in the data, active means normalized growth mostly below about 0.91 (no sharp cut-off); inconclusive means no clear call, values can overlap the other calls; inactive means mostly above about 0.92.
# Assay: chemical genetic growth profiling, strain panel (AID 1159580);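 further: tested at 20 µM; growth read once vehicle control cultures reached saturation at 30 °C; 1 = growth at the plate median or of vehicle wells; lower values mean less growth of the strain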
# Settings: S. cerevisiae deletion strains, growth OD
# [1] = locus YHR030C, strain SLT2, active compounds read low
# [2] = locus YHR079C, strain IRE1, active compounds read low
# [3] = locus YJL095W, strain BCK1, active compounds read low
# [4] = locus YJR066W, strain TOR1, active compounds read low
# [5] = locus YLR113W, strain HOG1, active compounds read low
# [6] = locus YNL183C, strain NPR1, active compounds read low
# [7] = locus YOR231W, strain MKK1, active compounds read low
# [8] = locus YPL256C, strain CLN2, active compounds read low
smiles,measurement,setting,value
COc1c(-c2coc3cc4c(cc3c2=O)CC(O)C(C)(C)O4)ccc2c1C=CC(C)(C)O2 (stereo not drawn),normalized growth,"locus YAL021C, strain ccr4, active compounds read low",0.992
same,normalized growth,"locus YAL026C, strain drs2, active compounds read low",0.978
same,normalized growth,"locus YAL030W, strain snc1, active compounds read low",0.996
same,normalized growth,"locus YBL061C, strain skt5, active compounds read low",0.983
same,normalized growth,"locus YBR009C, strain hhf1, active compounds read low",0.97
same,normalized growth,"locus YBR023C, strain chs3, active compounds read low",0.983
same,normalized growth,"locus YBR171W, strain sec66, active compounds read low",0.973
same,normalized growth,"locus YBR231C, strain swc5, active compounds read low",0.989
same,normalized growth,"locus YBR279W, strain paf1, active compounds read low",0.989
same,normalized growth,"locus YCL011C, strain gbp2, active compounds read low",0.992
same,normalized growth,"locus YCL016C, strain dcc1, active compounds read low",0.986
same,normalized growth,"locus YCL069W, strain vba3, active compounds read low",0.97
same,normalized growth,"locus YCR088W, strain abp1, active compounds read low",0.979
same,normalized growth,"locus YDL005C, strain med2, active compounds read low",0.972
same,normalized growth,"locus YDL040C, strain nat1, active compounds read low",0.987
same,normalized growth,"locus YDR001C, strain nth1, active compounds read low",0.979
same,normalized growth,"locus YDR069C, strain doa4, active compounds read low",1
same,normalized growth,"locus YDR137W, strain rgp1, active compounds read low",0.902
same,normalized growth,"locus YDR159W, strain sac3, active compounds read low",0.973
same,normalized growth,"locus YDR195W, strain ref2",1.05
same,normalized growth,"locus YDR297W, strain sur2, active compounds read low",0.978
same,normalized growth,"locus YDR334W, strain swr1, active compounds read low",0.958
same,normalized growth,"locus YDR335W, strain msn5, active compounds read low",0.974
same,normalized growth,"locus YDR392W, strain spt3, active compounds read low",0.829
same,normalized growth,"locus YEL003W, strain gim4, active compounds read low",0.99
same,normalized growth,"locus YEL037C, strain rad23, active compounds read low",0.973
same,normalized growth,"locus YEL061C, strain CIN8 (second series), active compounds read low",0.98
same,normalized growth,"locus YER015W, strain faa2, active compounds read low",0.991
same,normalized growth,"locus YER016W, strain bim1, active compounds read low",0.992
same,normalized growth,"locus YER111C, strain swi4, active compounds read low",0.973
same,normalized growth,"locus YER155C, strain BEM2 (second series), active compounds read low",0.967
same,normalized growth,"locus YFR010W, strain ubp6, active compounds read low",0.989
same,normalized growth,"locus YGL167C, strain pmr1, active compounds read low",0.969
same,normalized growth,"locus YGL173C, strain kem1, active compounds read low",0.989
same,normalized growth,"locus YGL227W, strain vid30, active compounds read low",0.992
same,normalized growth,"locus YGL240W, strain doc1, active compounds read low",0.979
same,normalized growth,"locus YGL253W, strain hxk2, active compounds read low",0.983
same,normalized growth,"locus YHR013C, strain ard1, active compounds read low",0.954
same,normalized growth,"locus YHR027C, strain rpn1, active compounds read low",1
same,normalized growth,[1],0.932
same,normalized growth,[2],0.929
same,normalized growth,"locus YHR142W, strain chs7, active compounds read low",0.942
same,normalized growth,"locus YJL092W, strain hpr5, active compounds read low",0.99
same,normalized growth,"locus YJL095W, strain BCK1 (second series), active compounds read low",0.983
same,normalized growth,[3],0.94
same,normalized growth,"locus YJL115W, strain asf1, active compounds read low",0.971
same,normalized growth,"locus YJL129C, strain trk1, active compounds read low",0.887
same,normalized growth,"locus YJL154C, strain vps35, active compounds read low",0.97
same,normalized growth,"locus YJL164C, strain tpk1, active compounds read low",0.974
same,normalized growth,"locus YJL166W, strain qcr8, active compounds read low",0.979
same,normalized growth,"locus YJL187C, strain SWE1, active compounds read low",0.991
same,normalized growth,[4],0.865
same,normalized growth,"locus YKL160W, strain elf1, active compounds read low",0.992
same,normalized growth,"locus YKR026C, strain gcn3, active compounds read low",0.957
same,normalized growth,"locus YKR091W, strain srl3, active compounds read low",0.992
same,normalized growth,"locus YLL001W, strain dnm1, active compounds read low",0.991
same,normalized growth,"locus YLL026W, active compounds read low",0.989
same,normalized growth,"locus YLL041C, strain sdh2, active compounds read low",1.01
same,normalized growth,"locus YLR027C, strain aat2, active compounds read low",0.996
same,normalized growth,[5],0.996
same,normalized growth,"locus YLR221C, strain rsa3, active compounds read low",0.991
same,normalized growth,"locus YLR258W, strain gsy2, active compounds read low",0.965
same,normalized growth,"locus YLR262C, strain YPT6 (second series), active compounds read low",0.877
same,normalized growth,"locus YLR320W, strain mms22, active compounds read low",0.962
same,normalized growth,"locus YLR342W, strain FKS1, active compounds read low",0.98
same,normalized growth,"locus YLR357W, strain rsc2, active compounds read low",0.967
same,normalized growth,"locus YLR370C, strain arc18, active compounds read low",0.995
same,normalized growth,"locus YLR384C, strain iki3, active compounds read low",0.976
same,normalized growth,"locus YML120C, strain ndi1, active compounds read low",1.01
same,normalized growth,"locus YMR058W, strain fet3, active compounds read low",0.993
same,normalized growth,"locus YMR125W, strain sto1, active compounds read low",0.988
same,normalized growth,"locus YMR129W, active compounds read low",0.982
same,normalized growth,"locus YMR205C, strain PFK2, active compounds read low",0.961
same,normalized growth,"locus YMR231W, strain pep5, active compounds read low",0.963
same,normalized growth,"locus YNL071W, strain lat1, active compounds read low",0.975
same,normalized growth,[6],0.922
same,normalized growth,"locus YNL209W, strain ssb2, active compounds read low",1
same,normalized growth,"locus YNL248C, strain rpa49, active compounds read low",0.971
same,normalized growth,"locus YNL322C, strain KRE1 (second series), active compounds read low",1.02
same,normalized growth,"locus YNR049C, strain mso1, active compounds read low",0.99
same,normalized growth,"locus YOR001W, strain rrp6, active compounds read low",0.973
same,normalized growth,"locus YOR070C, strain gyp1, active compounds read low",0.992
same,normalized growth,"locus YOR080W, strain dia2, active compounds read low",0.994
same,normalized growth,"locus YOR083W, strain WHI5, active compounds read low",0.978
same,normalized growth,"locus YOR106W, strain vam3, active compounds read low",0.962
same,normalized growth,[7],0.94
same,normalized growth,"locus YOR265W, strain rbl2, active compounds read low",0.98
same,normalized growth,"locus YOR270C, strain vph1, active compounds read low",0.608 (active)
same,normalized growth,"locus YOR290C, strain snf2, active compounds read low",0.955
same,normalized growth,"locus YPL051W, strain arl3, active compounds read low",0.972
same,normalized growth,"locus YPL078C, strain atp4, active compounds read low",0.972
same,normalized growth,"locus YPL106C, strain sse1, active compounds read low",1.01
same,normalized growth,"locus YPL240C, strain hsp82, active compounds read low",0.982
same,normalized growth,[8],0.922
COc1c(CC(=O)c2cc3c(cc2O)OC(C)(C)C(O)C3)ccc2c1C=CC(C)(C)O2 (stereo not drawn),normalized growth,"locus YBR021W, strain FUR4, active compounds read low",0.653 (active)
same,normalized growth,"locus YBR229C, strain ROT2, active compounds read low",0.998
same,normalized growth,"locus YCL029C, strain bik1, active compounds read low",0.975
same,normalized growth,"locus YDL035C, strain GPR1, active compounds read low",1.01
same,normalized growth,"locus YDL074C, strain BRE1, active compounds read low",0.926
same,normalized growth,"locus YDL101C, strain DUN1, active compounds read low",1.01
same,normalized growth,"locus YDL185W, strain tfp1, active compounds read low",1
same,normalized growth,"locus YDL192W, strain arf1, active compounds read low",0.96
same,normalized growth,"locus YDR101C, strain arx1, active compounds read low",0.974
same,normalized growth,"locus YDR162C, strain NBP2, active compounds read low",1.01
same,normalized growth,"locus YDR318W, strain mcm21, active compounds read low",0.984
same,normalized growth,"locus YDR388W, active compounds read low",0.994
same,normalized growth,"locus YDR502C, strain sam2, active compounds read low",1.01
same,normalized growth,"locus YEL061C, strain CIN8, active compounds read low",1.01
same,normalized growth,"locus YER110C, active compounds read low",1.01
same,normalized growth,"locus YER155C, strain BEM2, active compounds read low",0.989
same,normalized growth,"locus YER167W, strain BCK2, active compounds read low",1
same,normalized growth,"locus YGL078C, strain dbp3, active compounds read low",1.01
same,normalized growth,"locus YGL086W, strain mad1, active compounds read low",0.979
same,normalized growth,"locus YGL248W, strain PDE1, active compounds read low",1.02
same,normalized growth,"locus YGR078C, strain PAC10, active compounds read low",1.03
same,normalized growth,"locus YGR135W, strain pre9, active compounds read low",1.05
same,normalized growth,"locus YGR252W, strain gcn5, active compounds read low",0.937
same,normalized growth,[1],0.955
same,normalized growth,"locus YHR079C, strain IRE1 (second series), active compounds read low",1
same,normalized growth,[2],0.958
same,normalized growth,"locus YHR094C, strain hxt1, active compounds read low",1.01
same,normalized growth,"locus YHR129C, strain ARP1, active compounds read low",0.997
same,normalized growth,"locus YHR200W, strain rpn10, active compounds read low",1
same,normalized growth,"locus YIL066C, strain RNR3, active compounds read low",0.997
same,normalized growth,"locus YIL073C, strain SPO22, active compounds read low",1.05
same,normalized growth,"locus YIL125W, strain kgd1, active compounds read low",0.982
same,normalized growth,"locus YIR030C, strain dcg1, active compounds read low",0.987
same,normalized growth,[3],0.981 and 0.988
same,normalized growth,"locus YJL134W, strain LCB3, active compounds read low",0.996
same,normalized growth,"locus YJL168C, strain set2, active compounds read low",1.02
same,normalized growth,"locus YJL187C, strain SWE1 (second series), active compounds read low",1.02
same,normalized growth,[4],0.935
same,normalized growth,"locus YKL009W, strain mrt4, active compounds read low",0.992
same,normalized growth,"locus YKL068W, active compounds read low",1
same,normalized growth,"locus YKL085W, strain MDH1 (second series), active compounds read low",0.998
same,normalized growth,"locus YKL085W, strain MDH1, active compounds read low",0.998
same,normalized growth,"locus YKR001C, strain vps1, active compounds read low",0.961
same,normalized growth,"locus YLR039C, strain RIC1, active compounds read low",1.08
same,normalized growth,"locus YLR058C, strain SHM2, active compounds read low",0.999
same,normalized growth,"locus YLR102C, strain apc9, active compounds read low",0.992
same,normalized growth,[5],0.961
same,normalized growth,"locus YLR262C, strain YPT6, active compounds read low",1.02
same,normalized growth,"locus YLR268W, strain sec22, active compounds read low",0.977
same,normalized growth,"locus YLR371W, strain rom2, active compounds read low",0.998
same,normalized growth,"locus YLR418C, strain cdc73, active compounds read low",0.938
same,normalized growth,"locus YML016C, strain PPZ1, active compounds read low",0.999
same,normalized growth,"locus YML032C, strain rad52, active compounds read low",0.982
same,normalized growth,"locus YML124C, strain tub3, active compounds read low",0.984
same,normalized growth,"locus YMR078C, strain ctf18, active compounds read low",1
same,normalized growth,"locus YMR223W, strain ubp8, active compounds read low",1.01
same,normalized growth,"locus YMR263W, strain SAP30, active compounds read low",0.996
same,normalized growth,"locus YMR307W, strain GAS1, active compounds read low",0.807
same,normalized growth,"locus YNL067W, strain RPL9B, active compounds read low",1.01
same,normalized growth,"locus YNL128W, strain TEP1, active compounds read low",1.01
same,normalized growth,"locus YNL153C, strain GIM3, active compounds read low",1.06
same,normalized growth,[6],0.937
same,normalized growth,"locus YNL233W, strain BNI4, active compounds read low",0.997
same,normalized growth,"locus YNL250W, strain rad50, active compounds read low",1.06
same,normalized growth,"locus YNL271C, strain bni1, active compounds read low",0.996
same,normalized growth,"locus YNL298W, strain CLA4, active compounds read low",0.991
same,normalized growth,"locus YNL307C, strain MCK1, active compounds read low",0.988
same,normalized growth,"locus YNR052C, strain pop2, active compounds read low",0.993
same,normalized growth,"locus YOL012C, strain htz1",1.64
same,normalized growth,"locus YOL147C, strain pex11, active compounds read low",0.988
same,normalized growth,"locus YOR061W, strain CKA2, active compounds read low",0.996
same,normalized growth,"locus YOR069W, strain VPS5, active compounds read low",1
same,normalized growth,"locus YOR136W, strain idh2, active compounds read low",0.996
same,normalized growth,"locus YOR144C, strain elg1, active compounds read low",0.995
same,normalized growth,"locus YOR184W, strain ser1, active compounds read low",0.851 (active)
same,normalized growth,[7],0.951
same,normalized growth,"locus YOR316C, strain cot1, active compounds read low",0.998
same,normalized growth,"locus YPL055C, strain LGE1, active compounds read low",0.942
same,normalized growth,[8],0.962
same,normalized growth,"locus YPR119W, strain clb2, active compounds read low",0.999
same,normalized growth,"locus YPR141C, strain kar3, active compounds read low",1
same,normalized growth,"locus YPR163C, strain tif3, active compounds read low",0.988
same,normalized growth,"locus YPR167C, strain met16, active compounds read low",1
same,normalized growth,"strain wtn01, active compounds read low",0.972
